According to PubChem BioAssay (EPA / NIEHS):
Active and inactive are the calls of the source. Rule for the calls: active = hit-call score of the fitted dose curve at least 0.9, where 1 is the maximum; inactive = score below 0.9.

Legend:
[1] = read-out: urokinase plasminogen activator (uPA), PLAU (gene 5328); experiment: BSK_KF3CT_uPA: BioMAP Diversity Plus: KF3CT Assay for urokinase plasminogen activator (uPA) Biomarker Activity (AID 2283075); conditions: primary human keratinocytes with fibroblasts; actives raise or lower the signal
Method in brief: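 ELISA readout of uPA, analyzed for signal gain or loss relative to DMSO, from a human primary keratinocyte–foreskin fibroblast co-culture measured 24 h after chemical treatment.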

CD40, CD40 (gene 958) [2] = experiment: BSK_LPS_CD40: BioMAP Diversity Plus: LPS Assay for CD40 Biomarker Activity (AID 2283076); conditions: primary human HUVEC with PBMC; actives raise or lower the signal
Method in brief: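 Primary human umbilical vein endothelial cells co-cultured with peripheral blood mononuclear cells, LPS-stimulated, were dosed with chemical and read 24 h later. CD40 levels were measured by ELISA and fitted bidirectionally against DMSO as negative control and baseline.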

[3] = read-out: E-selectin (Homo sapiens) (UniProt P16581); experiment: BSK_LPS_Eselectin: BioMAP Diversity Plus: LPS Assay for Eselectin Biomarker Activity (AID 2283077); conditions: primary human HUVEC with PBMC; actives raise or lower the signal
Method in brief: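 Human umbilical vein endothelial cells co-cultured with peripheral blood mononuclear cells under LPS stimulation; E-selectin measured by ELISA 24 h after chemical dosing. Activity fitted bidirectionally against DMSO as negative control and baseline.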

[4] = read-out: Interleukin-8 (IL8), CXCL8 (gene 3576); experiment: BSK_LPS_IL8: BioMAP Diversity Plus: LPS Assay for Interleukin-8 (IL8) Biomarker Activity (AID 2283078); conditions: primary human HUVEC with PBMC; actives raise or lower the signal
Method in brief: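 Human umbilical vein endothelial cells co-cultured with PBMC were stimulated with LPS; IL-8 levels were measured by ELISA 24 h after chemical dosing. Activity was fitted bidirectionally against DMSO as negative control and baseline.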

[5] = BSK_LPS_SRB: Viability Assessment in the BioMAP Diversity Plus: LPS Assay (AID 2283079); conditions: primary human HUVEC with PBMC;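 note: total protein by sulforhodamine B absorbance as a cytotoxicity measure; measured one day after compound addition; fitted in both directions against DMSO so loss or gain of signal counts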
Method in brief: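 Human umbilical vein endothelial cells co-cultured with PBMC (LPS system) were dosed for 24 h. Total protein was stained with 0.1% sulforhodamine B after 10% TCA fixation, read at 560 nm, and fitted bidirectionally against DMSO baseline.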

[6] = read-out: Interleukin-1 alpha (IL1a), IL1A (gene 3552); experiment: BSK_LPS_IL1a: BioMAP Diversity Plus: LPS Assay for Interleukin-1 alpha (IL1a) Biomarker Activity (AID 2283080); conditions: primary human HUVEC with PBMC; actives raise or lower the signal
Method in brief: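 Human umbilical vein endothelial cells co-cultured with peripheral blood mononuclear cells were LPS-stimulated and exposed to test chemicals for 24 h. IL-1 alpha was quantified by ELISA, with bidirectional curve fitting against DMSO as the negative control and baseline.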

[7] = read-out: Monocyte Chemoattractant Protein-1 (MCP1), CCL2 (gene 6347); experiment: BSK_LPS_MCP1: BioMAP Diversity Plus: LPS Assay for Monocyte Chemoattractant Protein-1 (MCP1) Biomarker Activity (AID 2283081); conditions: primary human HUVEC with PBMC; actives raise or lower the signal;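 for AC50: secreted MCP-1 protein quantified by ELISA in culture supernatant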
Method in brief: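 HUVEC plus PBMC co-culture (human primary cells, LPS system) exposed to test chemical for 24 h; MCP-1 measured by ELISA. Bidirectional curve fitting against DMSO baseline; parallel SRB total-protein staining flags overt cytotoxicity.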

[8] = BSK_LPS_PGE2: BioMAP Diversity Plus: LPS Assay for Prostaglandin E2 (PGE2) Biomarker Activity (AID 2283082); conditions: primary human HUVEC with PBMC; actives raise or lower the signal;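 for AC50: secreted prostaglandin E2 measured by ELISA in LPS-stimulated co-culture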
Method in brief: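 HUVEC plus PBMC co-culture stimulated with LPS; secreted PGE2 quantified by ELISA 24 h after chemical dosing. Activity fitted bidirectionally against DMSO as negative control and baseline; parallel SRB total-protein staining served as cytotoxicity check.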

[9] = read-out: Macrophage colony-stimulating factor (MCSF), CSF1 (gene 1435); experiment: BSK_LPS_MCSF: BioMAP Diversity Plus: LPS Assay for Macrophage colony-stimulating factor (MCSF) Biomarker Activity (AID 2283083); conditions: primary human HUVEC with PBMC; actives raise or lower the signal
Method in brief: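 Human umbilical vein endothelial cells co-cultured with peripheral blood mononuclear cells were exposed to compound for 24 h. M-CSF levels were measured by ELISA, and bidirectional curve fitting used DMSO as the negative control and baseline.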

[10] = read-out: Tissue Factor, F3 (gene 2152); experiment: BSK_LPS_TissueFactor: BioMAP Diversity Plus: LPS Assay for Tissue Factor Biomarker Activity (AID 2283084); conditions: primary human HUVEC with PBMC; actives raise or lower the signal
Method in brief: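 Human umbilical vein endothelial cells co-cultured with peripheral blood mononuclear cells were dosed and stimulated with LPS. Cell-surface CD142 was quantified by ELISA at 24 h. Activity was fitted bidirectionally against DMSO baseline.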

[11] = read-out: Tumor necrosis factor (Homo sapiens) (UniProt P01375); experiment: BSK_LPS_TNFa: BioMAP Diversity Plus: LPS Assay for Tumour Necrosis Factor alpha (TNFa) Biomarker Activity (AID 2283085); conditions: primary human HUVEC with PBMC; actives raise or lower the signal
Method in brief: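 Human umbilical vein endothelial cells co-cultured with PBMC were exposed to test chemical and TNFa measured by ELISA 24 h after dosing. Bidirectional curve fitting was done relative to DMSO as negative control and baseline.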

[12] = read-out: Vascular cell adhesion molecule 1 (VCAM1), VCAM1 (gene 7412); experiment: BSK_LPS_VCAM1: BioMAP Diversity Plus: LPS Assay for Vascular cell adhesion molecule 1 (VCAM1) Biomarker Activity (AID 2283086); conditions: primary human HUVEC with PBMC; actives raise or lower the signal
Method in brief: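 Human umbilical vein endothelial cells co-cultured with peripheral blood mononuclear cells under LPS stimulation were exposed to test chemical for 24 h. VCAM-1 levels were then measured by ELISA, with bidirectional curve fitting relative to DMSO as negative control and baseline.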

CD38, CD38 (gene 952) = experiment: BSK_SAg_CD38: BioMAP Diversity Plus: SAg Assay for CD38 Biomarker Activity (AID 2283087); conditions: primary human HUVEC with PBMC; actives raise or lower the signal
Method in brief: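 Fluorescence ELISA of cell-surface CD38 served as the read-out, with either increase or decrease fitted against DMSO controls. Cells were a human umbilical vein endothelium plus PBMC co-culture under SEB/TSST-1 stimulation, measured 24 h after dosing.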

CD40, CD40 (gene 958) [13] = experiment: BSK_SAg_CD40: BioMAP Diversity Plus: SAg Assay for CD40 Biomarker Activity (AID 2283088); conditions: primary human HUVEC with PBMC; actives raise or lower the signal
Method in brief: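 Human umbilical vein endothelial cells co-cultured with PBMC; CD40 levels measured by ELISA with fluorescence read-out 24 h after chemical dosing. Gain or loss of signal fitted bidirectionally against DMSO baseline.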

CD69, CD69 (gene 969) = experiment: BSK_SAg_CD69: BioMAP Diversity Plus: SAg Assay for CD69 Biomarker Activity (AID 2283089); conditions: primary human HUVEC with PBMC; actives raise or lower the signal;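 for AC50: cell surface CD69 protein quantified by ELISA with fluorescence detection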
Method in brief: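 ELISA, fluorescence read-out: CD69 on human umbilical vein endothelial cell + PBMC co-culture, 24 h post-dosing. Gain or loss of signal fitted bidirectionally against DMSO baseline.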

[14] = read-out: Monocyte Chemoattractant Protein-1 (MCP1), CCL2 (gene 6347); experiment: BSK_SAg_MCP1: BioMAP Diversity Plus: SAg Assay for Monocyte Chemoattractant Protein-1 (MCP1) Biomarker Activity (AID 2283090); conditions: primary human HUVEC with PBMC; actives raise or lower the signal
Method in brief: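 MCP-1 levels in the endothelial–PBMC SAg co-culture were quantified by ELISA at 24 h post-dosing; both increases and decreases versus DMSO scored. Cytotoxicity monitored by SRB total protein in parallel cultures.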

[15] = read-out: E-selectin (Homo sapiens) (UniProt P16581); experiment: BSK_SAg_Eselectin: BioMAP Diversity Plus: SAg Assay for Eselectin Biomarker Activity (AID 2283091); conditions: primary human HUVEC with PBMC; actives raise or lower the signal
Method in brief: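 HUVEC co-cultured with PBMC, compound dosed then read at 24 h; E-selectin measured by ELISA. Activity fitted bidirectionally against DMSO as negative control and baseline.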

[16] = read-out: Monokine induced gamma interferon (MIG), CXCL9 (gene 4283); experiment: BSK_SAg_MIG: BioMAP Diversity Plus: SAg Assay for Monokine induced gamma interferon (MIG) Biomarker Activity (AID 2283092); conditions: primary human HUVEC with PBMC; actives raise or lower the signal
Method in brief: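 ELISA readout of MIG/CXCL9; primary human umbilical vein endothelial cells co-cultured with peripheral blood mononuclear cells; 24 h post-dose; gain/loss fit vs DMSO baseline.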

[17] = BSK_SAg_PBMCCytotoxicity: PBMC Cytotoxicity Assessment in the BioMAP Diversity Plus: SAg Assay (AID 2283093); conditions: primary human HUVEC with PBMC;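 note: PBMC viability measured as Alamar Blue reduction fluorescence at 546/580 nm; fitted both ways against DMSO so a hit may be loss or gain of signal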;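 for AC50: PBMC superantigen activated with SEB plus TSST-1 one hour after compound addition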
Method in brief: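 Compound added to 75,000 PBMC/well for 1 h; SEB and TSST-1 then added at 20 ng/mL final each; 90 h incubation; Alamar Blue 6 h; read 546/580 nm ex/em. Activity fitted bidirectionally relative to DMSO baseline.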

[18] = read-out: Interleukin-8 (IL8), CXCL8 (gene 3576); experiment: BSK_SAg_IL8: BioMAP Diversity Plus: SAg Assay for Interleukin-8 (IL8) Biomarker Activity (AID 2283094); conditions: primary human HUVEC with PBMC; actives raise or lower the signal
Method in brief: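 Human umbilical vein endothelial cells co-cultured with peripheral blood mononuclear cells; IL-8 measured by ELISA 24 h after chemical dosing. Bidirectional concentration-response fitting used DMSO as negative control and activity baseline.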

Measured: AC50

Chain of E-selectin (Homo sapiens) (P16581 whole entry, looked up): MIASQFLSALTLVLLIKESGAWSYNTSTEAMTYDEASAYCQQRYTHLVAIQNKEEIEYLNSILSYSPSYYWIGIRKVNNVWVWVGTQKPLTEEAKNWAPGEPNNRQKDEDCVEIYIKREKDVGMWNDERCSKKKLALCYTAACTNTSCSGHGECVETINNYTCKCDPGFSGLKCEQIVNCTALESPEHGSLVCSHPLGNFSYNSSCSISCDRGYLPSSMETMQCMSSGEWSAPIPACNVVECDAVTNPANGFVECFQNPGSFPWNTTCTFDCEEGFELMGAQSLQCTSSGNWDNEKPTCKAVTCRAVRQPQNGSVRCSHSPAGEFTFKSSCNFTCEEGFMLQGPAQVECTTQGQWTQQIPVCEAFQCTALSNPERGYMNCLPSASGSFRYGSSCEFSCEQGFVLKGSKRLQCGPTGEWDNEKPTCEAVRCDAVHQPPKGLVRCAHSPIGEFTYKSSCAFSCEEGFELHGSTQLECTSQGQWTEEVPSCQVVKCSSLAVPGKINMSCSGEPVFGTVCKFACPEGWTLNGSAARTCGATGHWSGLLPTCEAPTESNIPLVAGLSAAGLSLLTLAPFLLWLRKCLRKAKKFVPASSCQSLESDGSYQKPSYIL
Chain of Tumor necrosis factor (Homo sapiens) (P01375 whole entry, looked up): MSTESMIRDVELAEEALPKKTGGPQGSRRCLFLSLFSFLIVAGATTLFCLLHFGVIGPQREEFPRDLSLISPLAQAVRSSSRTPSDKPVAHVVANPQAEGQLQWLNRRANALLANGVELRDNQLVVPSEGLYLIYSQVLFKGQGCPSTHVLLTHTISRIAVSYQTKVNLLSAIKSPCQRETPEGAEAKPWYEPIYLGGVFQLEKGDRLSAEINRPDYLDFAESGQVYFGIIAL

Nc1cccc(N)c1
inactive: all assays above

CCc1cc(SCc2sc(-c3ccc(C(F)(F)F)cc3)nc2CN2CCN(c3ccc(OC)cc3)CC2)ccc1OCC(=O)O
active: [1] 5.22 µM | CD40, CD40 (gene 958) [2] 6.6 µM | [3] 14.8 µM | [4] 33.6 µM | [5] 13.4 µM | [6] 30.6 µM | [7] 12.3 µM | [8] 20 µM | [9] 13.3 µM | [10] 30.2 µM | [11] 38.1 µM | [12] 24.7 µM | CD38, CD38 (gene 952) 10.3 µM | CD40, CD40 (gene 958) [13] 11.7 µM | CD69, CD69 (gene 969) 15.1 µM | [14] 11.4 µM | [15] 12.2 µM | [16] 14.1 µM | [17] 21.5 µM | [18] 20 µM

COc1ccc2sc(C(=O)Nc3nnn[nH]3)c(OC(C)C)c2c1
active: [1] 29.5 µM | CD40, CD40 (gene 958) [2] 7.18 µM | [3] 23.4 µM | [4] 28.5 µM | [5] 9.83 µM | [6] 13.2 µM | [7] 19.8 µM | [8] 34.1 µM | [9] 14.1 µM | [10] 33.2 µM | [11] 28.9 µM | [12] 8.99 µM | CD38, CD38 (gene 952) 16.2 µM | CD40, CD40 (gene 958) [13] 9.27 µM | CD69, CD69 (gene 969) 19.9 µM | [14] 15.4 µM | [15] 30 µM | [16] 27.8 µM | [17] 10 µM | [18] 16.6 µM

CC(C)(O)c1coc(S(=O)(=O)NC(=O)Nc2c3c(cc4c2CCC4)CCC3)c1
active: [4] 0.148 µM | [11] 0.405 µM
not listed: [17]
inactive: all other assays above

CCCCC(CC)COC(=O)c1ccc(C(=O)OCC(CC)CCCC)cc1 (centres undefined)
not listed: CD38, CD38 (gene 952) | [18]
inactive: all other assays above

Cn1c(=O)c2c(ncn2C)n(C)c1=O
not listed: [17]
inactive: all other assays above

CC(C)CC(C)(O)C#CC(C)(O)CC(C)C (centres undefined)
not listed: [17]
inactive: all other assays above

Cc1c(-c2cccnc2)c2ccccc2n1CCCCC(=O)O
active: [8] 1.14 µM
not listed: CD38, CD38 (gene 952)
inactive: all other assays above

O=C(O)c1cccc(N(Cc2cccnc2)c2ccc(OC(F)F)c(OC(F)F)c2)c1
active: [3] 11 µM | [4] 9.79 µM | [6] 20 µM | [7] 10.7 µM | [8] 12.2 µM | [10] 9.14 µM | [11] 1.95 µM | [12] 15.9 µM | CD38, CD38 (gene 952) 3.61 µM | CD40, CD40 (gene 958) [13] 13.7 µM | CD69, CD69 (gene 969) 4.01 µM | [14] 6.77 µM | [15] 1.81 µM | [18] 2.31 µM
inactive: [1] | CD40, CD40 (gene 958) [2] | [5] | [9] | [16] | [17]

Fc1ccccc1[C@@H](F)COC1CCC(Nc2ncnc3[nH]ncc23)CC1 (some centres undefined)
inactive: [1] | [6] | [8] | [10] | [11] | [12] | [15] | [16]
active: CD40, CD40 (gene 958) [2] 15.4 µM | [3] 29 µM | [4] 28.9 µM | [5] 29.2 µM | [7] 30.3 µM | [9] 20 µM | CD38, CD38 (gene 952) 20 µM | CD40, CD40 (gene 958) [13] 16.3 µM | CD69, CD69 (gene 969) 24.2 µM | [14] 31.6 µM | [17] 13.7 µM | [18] 20 µM

CC(C)CCCCCCCOC(=O)CCCCC(=O)OCCCCCCCC(C)C
inactive: all assays above

Oc1ccc2c(c1)-c1ccccc1C2
active: CD40, CD40 (gene 958) [2] 20 µM | [5] 20 µM | [8] 13.2 µM | [11] 0.334 µM | CD40, CD40 (gene 958) [13] 24.8 µM
inactive: all other assays above
